Laboratory results published in PubChem BioAssay (Tox21).
“And” between values parts separate entries of the source, which are not always exact repeats. Equal entries are not always repeated. Inconclusive results are not listed. A structure can be active in one record and inactive in another. The source made the active and inactive calls. The call rests on the fitted dose curve; in most records, active means well fitted curve in the direction sought with a large enough effect in the repeat runs; inconclusive means weak or mixed curves; inactive means no such curve, though single readings can be large; an effect the other way counts as inactive or inconclusive.

How the values were obtained:
[1] = A CellTox Green Cytotoxicity Assay to monitor cytotoxicity in HEK293 cells - 40 hour (AID 1224871); further: nearly all actives have a fitted effect of over 45% in size; further: potency means the concentration at half of the fitted maximal effect
Procedure, shortened: (§1)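 Tox21 screen in HEK293: membrane-impermeant cyanine dye fluoresces on binding dead-cell DNA; compound pinned 5 h post-seeding, plates held at 37 C, signal read repeatedly through 40 h.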

[2] = qHTS RealTime-Glo MT Cell Viability Assay in HepG2 cells - 8 hour (AID 1224873); further: nearly all actives have a fitted effect of over 55% in size
Procedure, shortened: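 HepG2 cells (600/well) mixed with RealTime-Glo MT reagent, settled 5 h at 37 C/5% CO2 before compound addition. Nonlytic NanoLuc luminescence from viable-cell prosubstrate reduction read repeatedly during 40 h treatment at 37 C.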

[3] = qHTS RealTime-Glo MT Cell Viability Assay in HEK293 cells - 40 hour (AID 1224874); settings: RealTime-Glo luminescence; max response: stronger effect = lower value; further: nearly all actives have a fitted effect of over 50% in size; further: potency means the concentration at half of the fitted maximal effect
Procedure, shortened: (§2)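 HEK293 + NanoLuc + prosubstrate, 600 cells/well; 5 h, 37 C/5% CO2; compound 23 nL in DMSO by pintool; 37 C; luminescence read at 0, 8, 16, 24, 32 and 40 h time points.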

[4] = A CellTox Green Cytotoxicity Assay to monitor cytotoxicity in HEK293 cells - 24 hour (AID 1224875); further: series mostly up to about 77 µM; nearly all actives have a fitted effect of over 45% in size
Procedure, shortened: as §1

[5] = A CellTox Green Cytotoxicity Assay to monitor cytotoxicity in HepG2 cells - 16 hour (AID 1224876); further: nearly all actives have a fitted effect of over 45% in size; further: potency means the concentration at half of the fitted maximal effect
Procedure, shortened: (§3)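 Measurements at 0, 8, 16, 24, 32 and 40 h of treatment captured CellTox Green fluorescence in HepG2 cells that had been co-plated with reagent and preincubated 5 h at 37 C/5% CO2.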

[6] = qHTS RealTime-Glo MT Cell Viability Assay in HepG2 cells - 32 hour (AID 1224877); further: nearly all actives have a fitted effect of over 55% in size
Procedure, shortened: (§4)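 Cell number in HepG2 cultures estimated from NanoLuc luminescence generated by metabolic reduction of a prosubstrate by living cells. The homogeneous, nonlytic format allowed repeated reads at 0, 8, 16, 24, 32 and 40 h of compound exposure.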

[7] = qHTS RealTime-Glo MT Cell Viability Assay in HEK293 cells - 0 hour (AID 1224880); further: top concentration of the series differs between compounds; nearly all actives have a fitted effect of over 45% in size
Procedure, shortened: as §2

[8] = A CellTox Green Cytotoxicity Assay to monitor cytotoxicity in HEK293 cells - 32 hour (AID 1224881); further: nearly all actives have a fitted effect of over 40% in size
Procedure, shortened: as §1

[9] = A CellTox Green Cytotoxicity Assay to monitor cytotoxicity in HepG2 cells - 0 hour (AID 1224882); further: nearly all actives have a fitted effect of over 35% in size; further: potency means the concentration at half of the fitted maximal effect
Procedure, shortened: as §3

[10] = A CellTox Green Cytotoxicity Assay to monitor cytotoxicity in HEK293 cells - 8 hour (AID 1224884); further: nearly all actives have a fitted effect of over 35% in size
Procedure, shortened: as §1

[11] = qHTS RealTime-Glo MT Cell Viability Assay in HepG2 cells - 16 hour (AID 1224885); further: nearly all actives have a fitted effect of over 50% in size
Procedure, shortened: as §4

[12] = qHTS RealTime-Glo MT Cell Viability Assay in HEK293 cells - 24 hour (AID 1224886); further: nearly all actives have a fitted effect of over 50% in size; further: potency means the concentration at half of the fitted maximal effect
Procedure, shortened: (§5)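 Homogeneous bioluminescent viability format in HEK293 cells (600 cells/well). Following 5 h at 37 C/5% CO2, 23 nL compound was pintooled; the signal was measured repeatedly during 40 h incubation.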

[13] = qHTS RealTime-Glo MT Cell Viability Assay in HEK293 cells - 8 hour (AID 1224887); further: nearly all actives have a fitted effect of over 50% in size; further: potency means the concentration at half of the fitted maximal effect
Procedure, shortened: as §2

[14] = A CellTox Green Cytotoxicity Assay to monitor cytotoxicity in HEK293 cells - 16 hour (AID 1224888); further: nearly all actives have a fitted effect of over 35% in size
Procedure, shortened: as §1

[15] = A CellTox Green Cytotoxicity Assay to monitor cytotoxicity in HepG2 cells - 8 hour (AID 1224890); further: nearly all actives have a fitted effect of over 45% in size; further: potency means the concentration at half of the fitted maximal effect
Procedure, shortened: as §3

[16] = qHTS RealTime-Glo MT Cell Viability Assay in HEK293 cells - 16 hour (AID 1224872); further: nearly all actives have a fitted effect of over 50% in size; further: potency means the concentration at half of the fitted maximal effect
Procedure, shortened: as §5

[17] = A CellTox Green Cytotoxicity Assay to monitor cytotoxicity in HepG2 cells - 24 hour (AID 1224878); further: nearly all actives have a fitted effect of over 45% in size; further: potency means the concentration at half of the fitted maximal effect
Procedure, shortened: as §3

[18] = A CellTox Green Cytotoxicity Assay to monitor cytotoxicity in HepG2 cells - 40 hour (AID 1224879); further: nearly all actives have a fitted effect of over 40% in size
Procedure, shortened: as §3

[19] = A CellTox Green Cytotoxicity Assay to monitor cytotoxicity in HepG2 cells - 32 hour (AID 1224883); further: nearly all actives have a fitted effect of over 50% in size
Procedure, shortened: as §3

[20] = qHTS RealTime-Glo MT Cell Viability Assay in HepG2 cells - 0 hour (AID 1224889); further: nearly all actives have a fitted effect of over 50% in size
Procedure, shortened: as §4
On the % scale 0 is the no-effect control and ±100 the full control effect.

O=C(O)CO
inactive: Potency [1] | Potency [2] | max response [3] 8.33% | Potency [4] | Potency [5] | Potency [6] | Potency [7] | Potency [8] | Potency [9] | Potency [10] | Potency [11] | Potency [12] | Potency [13] | Potency [14] | Potency [15]

CC[C@H]1OC(=O)[C@H](C)[C@@H](O[C@H]2C[C@@](C)(OC)[C@@H](O)[C@H](C)O2)[C@H](C)[C@@H](O[C@@H]2O[C@H](C)C[C@H](N(C)C)[C@H]2O)[C@](C)(O)C[C@@H](C)/C(=N\OCOCCOC)[C@H](C)[C@@H](O)[C@]1(C)O
inactive: Potency [16] | Potency [2] | max response [3] -15% | Potency [4] | Potency [5] | Potency [6] | Potency [17] | Potency [18] | Potency [7] | Potency [8] | Potency [9] | Potency [19] | Potency [10] | Potency [11] | Potency [12] | Potency [13] | Potency [14] | Potency [20] | Potency [15]

SCCc1cnccn1
inactive: Potency [16] | Potency [2] | max response [3] 10.1% | Potency [4] | Potency [5] | Potency [6] | Potency [17] | Potency [18] | Potency [7] | Potency [8] | Potency [9] | Potency [19] | Potency [10] | Potency [11] | Potency [12] | Potency [13] | Potency [14] | Potency [20]

CCN(CC)CCOc1ccccc1C(=O)CCc1ccccc1
active: Potency [16] 10.7 µM | Potency [3] 10.7 µM | Potency [12] 10.7 µM | Potency [13] 10.7 µM
inactive: Potency [2] | Potency [4] | Potency [5] | Potency [6] | Potency [17] | Potency [18] | Potency [7] | Potency [8] | Potency [9] | Potency [19] | Potency [10] | Potency [11] | Potency [14] | Potency [20] | Potency [15]

CC(CCc1ccc(O)cc1)NCCc1ccc(O)c(O)c1 (stereo not given)
inactive: Potency [1] | Potency [2] | max response [3] -18.1% | Potency [4] | Potency [5] | Potency [17] | Potency [18] | Potency [7] | Potency [8] | Potency [9] | Potency [19] | Potency [10] | Potency [11] | Potency [12] | Potency [13] | Potency [14] | Potency [15]

O=NN(CCCl)C(=O)NCCCl
inactive: Potency [1] | Potency [2] | max response [3] 8.5% | Potency [4] | Potency [6] | Potency [7] | Potency [8] | Potency [10] | Potency [11] | Potency [12] | Potency [13] | Potency [20]
active: Potency [5] 4.77 µM | Potency [17] 4.77 µM | Potency [9] 5.35 µM | Potency [15] 5.35 µM

O=C(CCS)OCC(COC(=O)CCS)(COC(=O)CCS)COC(=O)CCS
inactive: Potency [1] | Potency [2] | Potency [4] | Potency [5] | Potency [6] | Potency [17] | Potency [18] | Potency [7] | Potency [8] | Potency [9] | Potency [19] | Potency [10] | Potency [11] | Potency [14] | Potency [20] | Potency [15]

CC(C)(C)CCCCCCOC(=O)c1ccccc1C(=O)OCCCCCCC(C)(C)C
inactive: Potency [1] | Potency [2] | max response [3] 7.13% | Potency [4] | Potency [5] | Potency [17] | Potency [18] | Potency [7] | Potency [8] | Potency [9] | Potency [19] | Potency [10] | Potency [11] | Potency [13] | Potency [14] | Potency [15]

BrC(Br)C(Br)Br
inactive: Potency [1] | Potency [2] | max response [3] -12.1% | Potency [4] | Potency [5] | Potency [17] | Potency [18] | Potency [7] | Potency [8] | Potency [9] | Potency [19] | Potency [10] | Potency [11] | Potency [12] | Potency [13] | Potency [14] | Potency [20] | Potency [15]

CC(=O)NNC(C)=O
inactive: Potency [16] | Potency [2] | max response [3] 0.186% | Potency [4] | Potency [5] | Potency [6] | Potency [17] | Potency [18] | Potency [7] | Potency [8] | Potency [9] | Potency [19] | Potency [10] | Potency [11] | Potency [12] | Potency [13] | Potency [14] | Potency [15]

COc1ccc2nc(S(=O)Cc3ncc(C)c(OC)c3C)[nH]c2c1 (stereo not given)
21.6 µM (active) and inactive: Potency [12]
inactive and 1.7 nM (active): Potency [1]
24.3 µM (active) and inactive: Potency [13]
inactive: Potency [2] | Potency [4] | Potency [5] | Potency [6] | Potency [17] | Potency [18] | Potency [7] | Potency [8] | Potency [9] | Potency [19] | Potency [10] | Potency [11] | Potency [14] | Potency [20] | Potency [15]

Nc1cccc2c(N)cccc12
inactive: Potency [1] | Potency [4] | Potency [5] | Potency [6] | Potency [17] | Potency [7] | Potency [8] | Potency [9] | Potency [10] | Potency [13] | Potency [14] | Potency [20] | Potency [15]

CNc1c2c(nn1C)CCCC2
inactive: Potency [16] | Potency [2] | max response [3] -3.57% | Potency [4] | Potency [5] | Potency [6] | Potency [17] | Potency [18] | Potency [7] | Potency [8] | Potency [9] | Potency [19] | Potency [10] | Potency [11] | Potency [12] | Potency [13] | Potency [14] | Potency [20] | Potency [15]

C=CCOC(=O)COCCC(C)C
inactive: Potency [16] | Potency [2] | max response [3] -1.87% | Potency [4] | Potency [5] | Potency [6] | Potency [17] | Potency [18] | Potency [7] | Potency [8] | Potency [9] | Potency [19] | Potency [10] | Potency [11] | Potency [12] | Potency [13] | Potency [14] | Potency [20]
